Calls of active or inactive are those of the source. Unless noted, how the calls were made is not given here.
Key:
[1] = compound effects on lung adenocarcinoma cell viability – A549, calcein-AM fluorescence, 48 h, basal, profiling panel (AID 1162); conditions: higher = more signal; further: test concentration not given here
[2] = compound effects on differentiated 3T3-L1 adipocyte viability – cell-based, 3T3-L1 adipocytes, calcein-AM fluorescence, 48 h, basal, profiling panel (AID 1163); conditions: 3T3-L1 adipocytes viability, higher = more signal; further: test concentration not given here
[3] = compound effects on hepatocellular carcinoma cell viability – HepG2, calcein-AM fluorescence, 48 h, basal, profiling panel (AID 1164); conditions: higher = more signal; further: test concentration not given here
[4] = compound effects on multiple myeloma cell viability – MM1S, calcein-AM fluorescence, 48 h, basal, profiling panel (AID 1165); conditions: higher = more signal; further: test concentration not given here
[5] = calcein-AM signal in unstimulated myeloma cells – cell-based, calcein-AM fluorescence, 48 h, PK04 Diversity Set, profiling panel (AID 1166); conditions: RPMI8226 myeloma viability, higher = more signal;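 further: cells grown under basal conditions without added stimulus; test concentration not given here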
[6] = JC-1 mitochondrial signal, unstimulated HepG2 cells – cell-based, JC-1 fluorescence, 24 h, 100 nL compound, profiling panel (AID 1167); conditions: HepG2 mitochondrial potential, higher = more signal; further: test concentration not given here
[7] = JC-1 mitochondrial signal, unstimulated adipocytes – cell-based, JC-1 fluorescence, 3T3-L1 adipocytes, 24 h, 100 nL compound, profiling panel (AID 1168); conditions: JC-1 mitochondrial fluorescence, higher = more signal, called active from +8 up or from −8 down; further: test concentration not given here
[8] = JC-1 mitochondrial signal, unstimulated myeloma cells – cell-based, JC-1 fluorescence, RPMI8226, 24 h, 100 nL compound, profiling panel (AID 1169); conditions: JC-1 mitochondrial potential fluorescence, higher = more signal; further: test concentration not given here
[9] = JC-1 mitochondrial signal, unstimulated MM1S myeloma – cell-based, JC-1 fluorescence, 24 h, 100 nL compound, profiling panel (AID 1170); conditions: MM1S mitochondrial potential, higher = more signal; further: test concentration not given here
[10] = resazurin metabolic signal in A549 cells – cell-based, resazurin fluorescence, 24 h, PK04 Diversity Set, profiling panel (AID 1171); conditions: A549 viability, higher = more signal, called active from +8 up or from −8 down; further: test concentration not given here
[11] = resazurin metabolic signal in HepG2 cells – cell-based, resazurin fluorescence, 24 h, PK04 Diversity Set, profiling panel (AID 1172); conditions: HepG2 viability, higher = more signal; further: test concentration not given here
[12] = budding yeast growth changes without added modifier – OD600, strain BY4716, 24 h, basal condition, primary screen (AID 1173); conditions: S. cerevisiae BY4716 growth, OD600, 24 h; higher = more signal, called active from +8 up or from −8 down
[13] = viability profiling in MM1S myeloma cells – cell-based, resazurin fluorescence, basal, 24 h, PK04 Diversity Set, profiling panel (AID 1174); conditions: higher = more signal, called active from +8 up or from −8 down; further: test concentration not given here
[14] = molecular target: Dihydroorotate dehydrogenase (quinone), mitochondrial (Plasmodium falciparum (isolate 3D7)) (UniProt Q08210); assay: inhibition of P. falciparum DHODH – biochemical, C-terminal His tag, absorbance 600 nm, primary screen (AID 1175); conditions: PfDHODH enzyme, DCIP absorbance 600 nm; higher = more signal, called active from +8 up or from −8 down;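 further: recombinant parasite enzyme with a five histidine tag at its C terminus; test concentration not given here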
Sequence of Dihydroorotate dehydrogenase (quinone), mitochondrial (Plasmodium falciparum (isolate 3D7)) (Q08210 whole entry, looked up): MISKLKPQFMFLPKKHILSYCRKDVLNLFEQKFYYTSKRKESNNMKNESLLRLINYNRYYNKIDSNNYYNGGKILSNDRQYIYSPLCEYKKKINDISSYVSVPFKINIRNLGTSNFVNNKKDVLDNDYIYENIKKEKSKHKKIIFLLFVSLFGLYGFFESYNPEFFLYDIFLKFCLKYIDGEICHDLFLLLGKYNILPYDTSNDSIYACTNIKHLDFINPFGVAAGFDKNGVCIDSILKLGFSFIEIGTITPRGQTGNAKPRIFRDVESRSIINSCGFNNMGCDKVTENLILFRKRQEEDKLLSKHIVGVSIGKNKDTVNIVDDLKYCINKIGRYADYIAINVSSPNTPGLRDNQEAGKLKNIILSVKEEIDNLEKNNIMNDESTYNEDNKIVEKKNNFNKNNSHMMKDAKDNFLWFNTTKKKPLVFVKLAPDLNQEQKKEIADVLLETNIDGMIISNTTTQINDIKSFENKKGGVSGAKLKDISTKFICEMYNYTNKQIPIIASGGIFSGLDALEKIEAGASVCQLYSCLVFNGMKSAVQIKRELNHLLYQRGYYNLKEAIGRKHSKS

[15] = inhibition of PAO1 biofilm formation – strain PAO1, LB-PBS medium, absorbance 600 nm, primary screen (AID 1176); further: test concentration not given here; conditions: P. aeruginosa PAO1 growth/biofilm, A600, 12 h; higher = more signal
[16] = growth modulation of vineyard yeast isolate – strain RM11-1a, OD600, basal, 24 h, primary screen (AID 1177);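 further: cultures grown under basal conditions with no added stressor; test concentration not given here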; conditions: S. cerevisiae RM11-1a growth, OD600, 24 h; higher = more signal, called active from +8 up or from −8 down
[17] = growth of efflux-deficient E. coli DRC39 – strain DRC39, OD650, 24 h, E. coli filamentation inducers, primary screen (AID 1178);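 further: growth measured as culture turbidity by optical density at 650 nm; test concentration not given here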; conditions: E. coli DRC39 acrAB, higher = more signal, called active from +8 up or from −8 down
[18] = growth of efflux-deficient E. coli DRC39 – strain DRC39, OD650, 48 h, E. coli filamentation inducers, primary screen (AID 1179);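 further: screen aims at cell division blockers that make cells filament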; conditions: E. coli DRC39 delta-acrAB growth, higher = more signal, called active from +8 up or from −8 down
[19] = viability profiling in RPMI8226 myeloma cells – cell-based, resazurin fluorescence, basal, 24 h, PK04 Diversity Set, profiling panel (AID 1180); conditions: higher = more signal;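 further: RPMI8826 multiple myeloma cell line at 5000 cells per well; test concentration not given here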
[20] = molecular target: E3 ubiquitin-protein ligase XIAP (Homo sapiens) (UniProt P98170); assay: small molecules binding XIAP protein – biophysical, small-molecule microarray, fluorescence 635 nm, primary screen (AID 1181); conditions: higher = more signal;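 further: score merges 667 nm emission and signal to noise over triplicate slides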
Sequence of E3 ubiquitin-protein ligase XIAP (Homo sapiens) (P98170 whole entry, looked up): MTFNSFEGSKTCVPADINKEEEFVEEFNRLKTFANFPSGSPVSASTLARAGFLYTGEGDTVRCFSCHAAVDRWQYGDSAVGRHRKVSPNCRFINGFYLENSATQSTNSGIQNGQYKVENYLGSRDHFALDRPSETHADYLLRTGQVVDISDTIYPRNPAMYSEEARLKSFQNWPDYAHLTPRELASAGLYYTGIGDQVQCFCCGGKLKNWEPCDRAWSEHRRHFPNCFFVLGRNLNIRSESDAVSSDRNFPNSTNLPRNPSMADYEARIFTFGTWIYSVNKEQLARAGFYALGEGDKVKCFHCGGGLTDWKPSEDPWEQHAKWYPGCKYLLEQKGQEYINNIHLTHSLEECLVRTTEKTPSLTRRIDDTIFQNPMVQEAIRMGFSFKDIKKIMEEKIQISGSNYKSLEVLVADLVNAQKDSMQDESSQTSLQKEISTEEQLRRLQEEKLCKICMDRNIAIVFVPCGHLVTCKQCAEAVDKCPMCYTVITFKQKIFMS

SMILES	z-score [1]	z-score [2]	z-score [3]	z-score [4]	z-score [5]	z-score [6]	z-score [7]	z-score [8]	z-score [9]	z-score [10]	z-score [11]	z-score [12]	z-score [13]	composite z-score [14]	z-score [15]	z-score [16]	z-score [17]	z-score [18]	z-score [19]	composite z-score [20]
COC(=O)[C@@]1(Cc2ccc(F)cc2)[C@@H]2[C@@H](CC(=O)[C@H]2CC(=O)C(=O)N2CCCC2)CN1C(=O)c1ccccc1	-0.974	-0.0508	-0.191	-2	-1.73	0.129	-1.52 (inactive)	-0.96	-1.25	-0.919 (inactive)	-0.572	0.508 (inactive)	-1.78 (inactive)	-0.238 (inactive)	1.03 (inactive)	0.23 (inactive)	-1.25 (inactive)	-0.212 (inactive)	-3.35	-0.0553
CC(=O)NCCCC[C@@H]1NC(=O)[C@H]2C[C@@H](C(=O)NCCCCCN)[C@@H](c3cccc(OCCO)c3)N2C1=O	-0.0064	0.352	0.491	0.701	0.948	0.0469	0.408 (inactive)	-0.38	0.155	1.1 (inactive)	0.382	-1.74 (inactive)	1.18 (inactive)	-0.613 (inactive)	0.0904 (inactive)	-1.1 (inactive)	1.03 (inactive)	1.24 (inactive)	1.5	-0.02
O=C(NCc1ccccc1)[C@]1(Cc2ccccc2)N=C(c2ccc(OCCCO)cc2)O[C@@H]1c1ccccc1	-2.44	0.709	-1.83	-2.57	-4.2	0.683	0.145 (inactive)	-1.21	-1.24	0.0976 (inactive)	0.455	1.41 (inactive)	-1.91 (inactive)	1.8 (inactive)	1.19 (inactive)	3.75 (inactive)	0.653 (inactive)	-0.642 (inactive)	-1.79	0.0871
Cc1ccc(S[C@]2(C(=O)NCC(C)C)CC(=O)N(C3CCCCC3)[C@@H]2c2ccc(CO)cc2I)cc1	-0.62	-0.395	-0.885	-3.28	-3.46	0.752	0.49 (inactive)	-0.947	0.0655	1.3 (inactive)	0.33	-1.05 (inactive)	0.0989 (inactive)	-0.0804 (inactive)	-0.81 (inactive)	-0.115 (inactive)	0.12 (inactive)	0.598 (inactive)	-0.693	-0.0559
CC(C)C(CO)N1C(=O)[C@@H]2[C@H]3C(=O)OCC=C[C@H]3OC23C=CCN(CCN2CCOCC2)C(=O)[C@@H]13 (stereo not given in full)	-0.334	-0.347	-0.434	-0.201	0.372	-0.982	-0.648 (inactive)	0.237	0.105	-0.324 (inactive)	-0.173	0.306 (inactive)	-0.505 (inactive)	0.395 (inactive)	-0.814 (inactive)	1.21 (inactive)	-0.934 (inactive)	-1.06 (inactive)	-0.371	-0.518
COc1cc(C(O)C2C=CC3C(=O)NC(=O)C3N2Nc2ccc(Cl)cc2Cl)cc(OC)c1OC (stereo not given)	-0.797	0.349	-0.751	0.192	-1.44	-0.359	-1.63 (inactive)	-0.82	0.483	-0.315 (inactive)	-0.925	-12.7 (active)	-0.679 (inactive)	0.0871 (inactive)	0.683 (inactive)	0.1 (inactive)	-0.305 (inactive)	-0.425 (inactive)	-0.933	0.0454
O=C1C2C=CC(C(O)c3ccc(Br)cc3)N(Nc3ccccc3)C2C(=O)N1c1ccccc1 (stereo not given)	-1.17	-1.45	-0.5	-1.27	0.134	-1.92	-0.711 (inactive)	-0.163	-0.0898	-0.201 (inactive)	-0.69	-3.48 (inactive)	-1.95 (inactive)	1.02 (inactive)	1.22 (inactive)	0.501 (inactive)	-0.387 (inactive)	-0.604 (inactive)	-1.48	0.184
C=C(C(=O)CC[C@H](OC(=O)c1cccnc1)c1ccc(OCCO)cc1)C(C)C	-0.328	0.165	-0.823	-3.3	-1.75	0.149	-0.00639 (inactive)	-0.634	-1.45	-0.569 (inactive)	-0.688	-0.303 (inactive)	-2.35 (inactive)	0.349 (inactive)	0.273 (inactive)	0.899 (inactive)	-0.97 (inactive)	-0.899 (inactive)	-2.53	0.158
COCCOC(=O)N1C(=O)[C@@]2(c3cc(C#Cc4ccc(OC)cc4)ccc31)[C@H](C(=O)N1CCc3cc(OC)c(OC)cc3C1)[C@H]1C(=O)O[C@H](c3ccccc3)[C@H](c3ccccc3)N1[C@@H]2c1ccc(O)cc1	-0.0326	0.376	0.97	0.175	-0.393	-0.177	0.302 (inactive)	-0.185	0.516	0.361 (inactive)	-0.0637	1.12 (inactive)	-0.108 (inactive)	0.751 (inactive)	0.858 (inactive)	2.08 (inactive)	-0.145 (inactive)	0.26 (inactive)	0.0506	0.202

— PubChem BioAssay
